# G9a inh: blocks human histone lysine methyltransferase G9a. Q96KQ7. G9a H3K9 monomethylation, AlphaScreen, 2 h. Potency, µM (series often up to 102 µM), for the others: top-dose activity, negative = inhibition, most hits filed as inhibitors. actives 8.8% (n = 350,000); also: potency is read from the fitted curve at half-maximal effect; % is scaled to controls: 0 for no effect and ±100 for the full control effect; nearly all actives have a fitted effect of over 75% in size
#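 AlphaScreen read-out: biotin-H3K9 peptide (500 nM) methylation by 20 nM enzyme with 20 uM SAM, 2 h at room temperature after 15 min compound preincubation; anti-monomethyl H3K9 antibody plus donor/acceptor beads, 10 min dark.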
# HP1b binding inh: blocks HP1-beta chromodomain binding to methylated histone tails | AID 540317 | P83916 | actives 0.56% (n = 390,000) | AlphaScreen HP1-beta / biotin-H3K9me3 peptide binding | Potency, µM (series often up to 114 µM), without a hit: at the highest dose activity change, negative = inhibition, most hits filed as inhibitors; also: potency is read from the fitted curve at half-maximal effect; nearly all actives have a fitted effect of over 70% in size
#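 HP1-beta protein (50 nM final) preincubated 30 min at room temperature with biotinylated H3(1-18)K9me3 peptide (50 nM) in PBS pH 7.4, 0.01% Tween-20, then compound added for 30 min. AlphaScreen streptavidin donor/nickel chelate acceptor beads (10 ug/mL final), 30 min dark, luminescence read.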
# JMJD2A Tudor: JMJD2A Tudor domain (human) inhibition. O75164. AlphaScreen JMJD2A-Tudor / H3K4me3 peptide binding. Potency, µM (doses to about 114 µM), for the others: top-dose activity change, negative = inhibition, actives largely listed as inhibitors. actives 4.4% (n = 390,000). AID 504339; also: potency is read from the fitted curve at half-maximal effect; % is scaled to controls: 0 for no effect and ±100 for the full control effect; nearly all actives have a fitted effect of over 50% in size
# BAZ2B inh: blocks human BAZ2B; actives 4.4% (n = 360,000); AlphaScreen BAZ2B-H3K14Ac peptide displacement; Potency, µM (highest dose often 114 µM), for the others: top-dose activity change, negative = inhibition, hits mostly inhibitors; Q9UIF8; AID 504333; also: potency is read from the fitted curve at half-maximal effect; % is scaled to controls: 0 for no effect and ±100 for the full control effect; nearly all actives have a fitted effect of over 60% in size
#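 AlphaScreen luminescence quantifies BAZ2B engagement of H3K14Ac peptide; the protein and biotinylated peptide are both at 50 nM final, buffer PBS pH 7.4 with 0.01% Tween-20, all steps at room temperature.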
# CtBP-E1A blk: inhibitors of CtBP/E1A interaction | AID 651724 | activity change, % (test concentration not listed) | AlphaScreen GST-E1A/His-CtBP binding, 1536-well; stronger effect = lower value | actives 0.49% (n = 340,000); in the data active = activity change below about -65%; inconclusive = mostly about -30% to -63%; also: % is scaled to controls: 0 for no effect and ±100 for the full control effect
#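 Homogeneous bead-based format: GST-tagged E1A captured on glutathione donor beads, His-tagged CtBP on nickel acceptor beads; compounds precede bead addition by 2 h at 37 °C.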
# Six1-Eya2 inh: Six1/Eya2 interaction inhibition; AlphaScreen GST-Six1/His-Eya2 binding, biochemical; stronger effect = lower value; activity change, % (concentration not given with the values); Q15475+O00167; actives 0.56% (n = 360,000); in the data active = activity change below about -65%; inconclusive = mostly about -30% to -63%; also: % is scaled to controls: 0 for no effect and ±100 for the full control effect
#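 AlphaScreen with GST-Six1 and His-Eya2 (5X mix: 250 nM and 500 nM), glutathione donor and nickel acceptor beads; buffer 50 mM Tris pH 8.0, 300 mM NaCl, 1 mM TCEP; 1 h at 37 C in the dark.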
# * marks the source's active call; other numbers are inactive results; ? = inconclusive; / = not tested or not shown; [ ] = dose if it differs, or a comment. In the library only some 10% were active in any assay of this set; here they are far more common. Unless noted, calls follow the shape of the dose curve; as a rule, active = well fitted inhibition curve with a large enough effect; inconclusive = small, poorly fitted or top-dose-only effect; inactive = no such curve, though single readings can be large or run the other way.
SMILES,G9a inh,HP1b binding inh,JMJD2A Tudor,BAZ2B inh,CtBP-E1A blk,Six1-Eya2 inh
CCOc1ccccc1NC1=C(Cl)C(=O)N(c2ccc(OC)cc2)C1=O,?,-5%,?,?,?,-22
O=C(CC1C(=O)NCCN1Cc1cccc(F)c1)NC1CCCCCC1 (stereo not drawn),?,30%,-1%,-15%,4,-4
Cc1cc(OI)c(C(C)C)cc1-c1cc(C(C)C)c(OI)cc1C,7.9µM*,/,/,/,/,/
COc1ccc(CNC(=O)CSc2nnc(C)s2)cc1,18%[59 µM],26%,-1%,7%,1,0
Nc1nc2ccc(C(=O)Nc3ccc(N4CCOCC4)cc3)cc2s1,/,13%,?,/,-1,33
CC(=O)c1ccc(-n2c(CCC(=O)O)ccc2-c2cccs2)cc1,14µM*,-5%,?,?,8,-5
O=C(CCC(=O)c1cccs1)NCc1cccc(Cl)c1,1%[59 µM],23%,-8%,8%,4,3
COc1ccc(CN2CCN(S(=O)(=O)c3ccc(F)cc3)CC2)c(OC)c1OC,28µM*,-49%,1.4µM*,?,3,-1
CCCSc1ncc(Cl)c(C(=O)NCc2ccc(C)cc2)n1,15%[59 µM],38%,1%,5%,/,/
O=C(NCCc1ccc(Cl)cc1)c1cnc2sc(N3CCOCC3)nn2c1=O,-6%[59 µM],8%,-13%,-3%,/,/
O=C(NNC(=O)c1ccco1)c1csc(N2CCOCC2)n1,7.1µM*,37%,-1%,?,1,-3
CC1=NN(C(=O)c2ccc(Cl)cc2)C(O)(c2ccccc2)C1 (stereo not drawn),/,27%,?,50µM*,-1,-8
Clc1ccccc1CSc1nnc(-c2ccncc2)o1,47%,33%,-11%,-2%,15,3
CCn1nnnc1SCC(=O)N1CCCCC1,7%,-17%,-20%,-1%,-2,4
COc1cc(C2NC(=O)c3c(sc4c3CCN(C)C4)N2)ccc1OC(=O)c1ccccc1 (stereo not drawn),10µM*,-4%,-34%,-25%,/,/
CCc1ccc2oc(C(=O)Nc3ccccc3C(=O)OC)cc(=O)c2c1,4%[59 µM],46%,12%,3%,/,/
COc1ccc2nc(SCC(=O)Nc3c(C)cccc3C)[nH]c2c1,5%[12.7 µM],20%,1%,5%,0,1
CCOc1cc(CNC(=O)NC2COc3ccccc3C2)cc(OCC)c1OCC (stereo not drawn),-14%[59 µM],31%[57 µM],-11%,7%,/,/
Cc1ccc(C)c(CSc2ncccc2C(=O)O)c1,50µM*,2%,-17%,-36%,17,8
CC(=O)c1cccc(CN2CCCC(C(=O)Nc3ccc(-c4ccco4)cc3)C2)c1 (stereo not drawn),10µM*,18µM*,?,40µM*,-9,-14
Cc1ccc(S(=O)(=O)c2c(C)nn(-c3ccccc3)c2OC(=O)c2ccc(Br)o2)cc1,?,8%,?,-33%,-1,5
O=C(N[C@H](CO)c1ccccc1)[C@H]1O[C@@H](n2ccc(=O)[nH]c2=O)[C@H](O)[C@@H]1O,/,/,/,/,-10,-6
COc1ccc(C2NN=C(c3ccc(C)cc3)S2)cc1OC (stereo not drawn),13µM*,23%,-4%,-5%,-25,4
O=C(O)c1cc(-c2cccs2)nn1-c1cccc(Cl)c1,-28%,3%,-16%,-17%,-5,-8
COc1ccc(OC)c(C(C[N+](=O)[O-])c2c(C)cc3ccccn23)c1 (stereo not drawn),45µM*,?,?,?,-16,-24
CN1CCc2c(sc(NC(=O)Cc3ccc(F)cc3)c2C(N)=O)C1,3%[59 µM],24%,-12%,-4%,/,0
CCS(=O)(=O)NC(C)C(c1cccs1)N1CCN(c2ccc(OC)cc2)CC1 (stereo not drawn),14µM*,-17%,-31%,/,-1,-10
Clc1ccc(-c2ncc3ccccn23)cc1,3%,17%,-15%,?,0,2

# Compound activity (PubChem BioAssay)
